# An excerpt weighted towards active compounds, which were near 1.2% of everything screened.
# GSH fluor = compound fluorescence on glutathione beads, profiling panel, artefact control, biophysical, 488/530 nm, flow cytometry. GSH beads flow cytometry, compound fluorescence 488/530 nm; active compounds read high. fluorescence (KMESF) at 10 µM. hit rate 0.25% among 190,000; in the data active means fluorescence above about 89;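 further: glutathione beads carrying GST-tagged Bcl family fusion proteins plus one bare bead set; values are compound well signal with DMSO vehicle wells as background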
# RGS8-Gao = RGS8-Galphao binding modulators, primary screen, biochemical, multiplexed bead flow cytometry; Guanine nucleotide-binding protein G(o) subunit alpha (Homo sapiens), P09471; actives lie on both sides; response (percent of control binding), % at 10 µM; hit rate 0.34% among 220,000; in the data active means response below about 60% or above about 140%; inactive means in between;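 further: Galphao activated as the GDP aluminium fluoride complex binding bead-coupled RGS8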
# RGS4-Gao reg = modulators of RGS4 binding to Galphao, primary screen, biochemical, multiplexed bead flow cytometry | Guanine nucleotide-binding protein G(o) subunit alpha (Homo sapiens), P09471 | actives lie on both sides | binding response (% of control), % at 10 µM | hit rate 0.33% among 220,000; in the data active means binding response below about 49% or above about 150%; inactive means in between;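 further: fluorescent Galphao activated with aluminum fluoride binding bead-coupled RGS4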
# RGS7-Gao = RGS7-Galphao binding modulators, primary screen, biochemical, multiplexed bead flow cytometry; Guanine nucleotide-binding protein G(o) subunit alpha (Homo sapiens), P09471; actives lie on both sides; binding response (% of control), % at 10 µM; hit rate 0.35% among 220,000; in the data active means binding response below about 49% or above about 150%; inconclusive means no clear call, values can overlap the other calls; inactive means in between;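 further: fluorescent Galphao held in activated GDP-AlF4 state binding bead-coupled RGS7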
# Avidin bead fluor = green autofluorescence of compounds with avidin beads – biophysical, 488/530 nm, flow cytometry, artefact control, profiling panel | AID 1775, 2009 | compound fluorescence 488/530 nm; active compounds read high | fluorescence (KMESF) at 10 µM | hit rate 0.38% among 220,000; in the data active means fluorescence above about 47
# RGS16-Gao = modulators of RGS16 binding to Galphao, primary screen, biochemical, human proteins, multiplexed bead flow cytometry; AID 1441, 2008; hit rate 0.38% among 220,000; bead-based flow cytometry RGS16-Galphao binding, fluorescence; actives lie on both sides; binding response (% of control), % at 10 µM; call rule not given here;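 further: Galphao activated by GDP with aluminum fluoride before binding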
# * marks the source's active call; other numbers are inactive results; ? = inconclusive; nt = no result shown; [ ] = remark or other dose.
SMILES,GSH fluor,RGS8-Gao,RGS4-Gao reg,RGS7-Gao,Avidin bead fluor,RGS16-Gao
COc1cc(SC)ccc1C(=O)N(Cc1ccccc1)c1ccccn1,nt,92.4,107.5,?,51*,92.9
Fc1cccc(COc2ccccc2C(=S)N2CCCC2)c1,14,99.1,101.0,100.3,12,102.8
CCn1c(CC(=O)Nc2ccc(C)cc2)nnc1SCC(=O)NCCc1ccccc1,15,100.6,104.4,110.6,49*,106.5
CC(C)(C)c1ccc(OCCC(=O)Nc2cccc(S(=O)(=O)N3CCCCC3)c2)cc1,9,90.4,104.1,100.8,2,53.4
CCCCC(=O)Nc1cccc(NC(=O)c2ccc(Br)cc2)c1,14,101.6,101.1,137.0,49*,109.0
C/C(O)=c1/ccc2cccc3nc(C)nc1c23,17,96.4,99.0,104.1,48*,99.4
CCCn1c(N)c(NCCN2CCOCC2)c(=O)n(CC(=O)NCc2ccccc2)c1=O,12,102.3,103.0,104.1,26,108.9
COc1ccc(Cl)cc1C(=O)Nc1nnn(C)n1,257*,112.3,108.7,106.5,6,133.4
Cn1c(Cc2ccccc2)nnc1SCC(=O)Nc1ccc2c(c1)OCCO2,255*,100.4,96.8,97.2,8,100.4
N#CC1=C(N)Oc2n[nH]c(-c3cccs3)c2C1c1cccs1 (stereo unspecified),16,101.0,103.1,109.0,48*,101.3
COc1cc(OC)c(OC)cc1/C=N/N(C)c1ccccc1,33,107.5,148.3,133.9,54*,147.6
O=[N+]([O-])c1cc(C(F)(F)F)c(Cl)cc1N1CCN(CCO)CC1,15,101.9,102.6,99.6,22,99.3
CCOC(=O)CCn1nc(-c2ccc(Cl)cc2)cc1N,36,97.0,99.7,106.8,48*,99.0
Nc1nnc(-c2cc3c(ccc4ccccc43)oc2=O)s1,10,100.2,99.2,102.5,10,99.3
C[C@@]12CC(=O)NC1N(C(=O)c1ccccc1)C(c1ccccc1OC(=O)c1ccccc1)C2 (stereo partly specified),250*,99.8,99.7,103.0,7,105.1
O=C1c2ccccc2C(=O)c2cc(NC(=O)C3CC3)ccc21,15,102.0,101.1,97.5,6,89.7
O=C(CCSc1ccc(Cl)cc1)Nc1cccnc1,18,98.4,97.8,98.2,9,95.5
COc1cccc(C(=O)Nc2c(C)n[nH]c2C)c1,17,104.6,117.4,116.5,55*,118.6
CCN(C(=O)CSc1nnnn1-c1cc(C)ccc1OC)C1CCS(=O)(=O)C1 (stereo unspecified),267*,97.5,100.2,100.6,8,104.5
Cc1cc(NC(=O)CSc2nc3ccsc3c(=O)n2NC(=O)c2ccccc2)no1,64,38.7*,19.3*,25.2*,1,23.2*
Cc1ccccc1N1CCN(C2=NC(=O)/C(=C/c3cn[nH]c3-c3ccccc3)S2)CC1,9,116.8,116.3,112.0,3,204.6
N#CC(C(=O)Nc1ccc(Cl)c(Cl)c1)=C1Nc2ccccc2N1,26,101.5,99.5,105.4,50*,102.4
Cc1nc2ccccc2nc(C)c1=NO,13,100.8,100.0,93.5,8,98.6
O=C(OCc1nnc(-c2ccccc2)o1)c1cccnc1Cl,13,100.6,103.7,100.4,9,99.6
CCNC(=S)N/N=C/c1sc(N2CCCCC2)nc1-c1cccs1,10,99.1,99.7,98.2,4,102.5
Cc1nc2ccccn2c1-c1nnco1,12,101.4,104.1,106.0,47*,104.1
O=C(NCCN1CCN(Cc2ccccc2)CC1)C1c2ccccc2C(=O)N2CCc3ccccc3C12 (stereo unspecified),20,100.0,112.5,149.8,112*,100.5
CS(=O)(=O)N(Cc1ccccc1)c1ccc(C(=O)NCCSCc2ccco2)cc1,88*,100.4,91.8,95.8,6,103.0
